Screens (PubChem)
ANO1 activ = activators or potentiators of mouse TMEM16A chloride channel; Q8BHY3; HEK293 TMEM16A/YFP-H148Q/I152L, iodide quench fluorescence; active compounds read low; B-score at 10 µM; actives 0.3% (n = 340,000); AID 623877;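 active = fluorescence-ratio B-score plate-corrected deviation score at least 3 library SD below zero, with starting fluorescence score within 5 deviations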;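 note: channel opened by trigger with iodide after compound preincubation; score built on the fluorescence ratio of max minus min over baseline; more negative score means more quench and so TMEM16A activation or potentiation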
TMEM16A inh = inhibitors of mouse TMEM16A calcium-activated chloride channel | HEK293 TMEM16A/YFP iodide influx fluorescence, ionomycin | normalized B-score (activity score, 25-100; higher = stronger inhibition) at 10 µM | actives 1.2% (n = 310,000) | AID 588511;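 active = ratio plate-corrected score three or more library SD toward inhibition, starting fluorescence score within five deviations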;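 note: score derived from kinetic fluorescence span divided by baseline fluorescence per well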
TLR4 MyD88 comp = inhibitors of human TLR4-MyD88 binding; O00206+Q99836; inhibition, % at 8.4 µM; HeLa CL3-4 TLR4/MyD88 BLA complementation, FRET ratio; AID 861; actives 0.18% (n = 200,000); in the data active = inhibition above about 25%;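 note: 0% = vehicle and 100% = reference inhibitor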
HTR2A ag = activates the mouse 5-HT2A serotonin receptor. P35363. CHO-K1 mHTR2A beta-arrestin complementation, luminescence; percent of 30 µM serotonin response. activation, % at 7.6 µM. actives 0.66% (n = 360,000). AID 624169;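 active = activation above a run cutoff, the mean activation of all tested compounds plus 3 SD, cut at about 14% in these data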;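 note: 0% = plate median of compound wells and 100% = 30 µM serotonin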
NOD2 RIPK2 PPI = blocks binding of human NOD2 to RIPK2 | CHO BLA complementation NOD2-RIPK2, CCF4 ratio | AID 624267 | actives 0.38% (n = 360,000) | O43353 | inhibition, % at 4.98 µM; in the data active = inhibition above about 21%;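 note: 0% = vehicle only and 100% = reference blocker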
Target sequence (O43353 whole entry, looked up): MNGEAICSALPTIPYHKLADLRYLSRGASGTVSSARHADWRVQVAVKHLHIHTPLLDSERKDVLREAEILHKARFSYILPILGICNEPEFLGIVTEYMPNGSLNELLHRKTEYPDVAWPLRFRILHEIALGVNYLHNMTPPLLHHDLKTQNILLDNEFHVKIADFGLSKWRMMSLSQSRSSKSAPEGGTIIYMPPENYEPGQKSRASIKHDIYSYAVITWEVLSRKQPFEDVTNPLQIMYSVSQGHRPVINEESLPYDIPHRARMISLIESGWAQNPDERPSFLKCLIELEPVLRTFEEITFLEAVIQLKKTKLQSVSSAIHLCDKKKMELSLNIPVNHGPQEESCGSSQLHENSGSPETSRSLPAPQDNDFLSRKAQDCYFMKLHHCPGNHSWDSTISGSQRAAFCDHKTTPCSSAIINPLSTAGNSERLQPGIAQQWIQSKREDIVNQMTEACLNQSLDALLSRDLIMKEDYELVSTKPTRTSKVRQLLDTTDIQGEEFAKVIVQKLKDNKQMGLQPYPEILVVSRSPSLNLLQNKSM
TLR9-MyD88 block = TLR9-MyD88 interaction inhibition | CHO BLA complementation TLR9-MyD88, CCF4 FRET ratio | actives 0.21% (n = 340,000) | inhibition, % at 4.98 µM;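 active = inhibition above the mean over all tested compounds plus 3 SD, cut at about 21% in these data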;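 note: 0% = DMSO only wells and 100% = clavulanate BLA inhibitor control wells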
Active calls of the source: *; i = inactive; . = no result given. An excerpt weighted towards active compounds, which were near 2.4% of everything screened.

SMILES	ANO1 activ	TMEM16A inh	TLR4 MyD88 comp	HTR2A ag	NOD2 RIPK2 PPI	TLR9-MyD88 block
COc1ccc(-[n+]2c(-c3ccccc3)cc(-c3ccc(C)cc3)cc2-c2ccccc2)cc1	i	100*	.	12	-4	-2
CCOC(=O)c1ccccc1NC(=O)c1c(O)[nH]c(=S)[nH]c1=O	i	i	.	-2	-3	-15
Cc1ccc(N2C(=O)NC(=O)/C(=C\c3ccoc3)C2=O)cc1	-4.6*	i	-13	-2	-2	-6
CC(C)NC(=O)Cn1cc(C(=O)c2ccccc2F)c2ccccc21	-5.3*	i	-4	2	-5	-8
CNc1ccc2nc3ccccc3[n+](C)c2c1	-5*	i	.	-8	-1	5
COCCNC(=O)N1[C@H]2CC[C@@H]1C(C(=O)OC)=C(c1ccc(-c3ccccc3)c(F)c1)C2	i	.	.	-6	-4	-7
CCOc1cc(C=C2C(=O)NC(=O)NC2=O)ccc1OS(=O)(=O)c1ccccc1	i	i	-6	0	0	-9
CC1(C)C[C@H]2C=C(C=O)[C@]3(C=O)C[C@]3(C)[C@H]2C1	i	100*	2	-2	-10	8
COc1ccccc1Sc1ccccc1CC(C)N (centres undefined)	i	i	-7	-2	-2	-2
NC(Cc1ccc(Cl)cc1)c1csc(Nc2ncccn2)n1 (centres undefined)	.	.	.	5	6	.
Cc1ccccc1-[n+]1c(-c2ccccc2)cc(-c2ccccc2)cc1-c1ccccc1	i	100*	.	0	5	6
CC(C)OC(=O)C1C2c3ccccc3C(c3ccccc32)C1C(=O)O (centres undefined)	i	i	4	9	0	-2
CC1(C)CN=C(NCc2ccccc2Cl)S1	i	i	13	-6	10	8
Cc1ccc(C[n+]2c(-c3ccc(C)cc3)cc(-c3ccc(C)cc3)cc2-c2ccc(C)cc2)cc1	i	100*	.	17*	13	2
O=c1[nH]c(O)c(N=Nc2cc([N+](=O)[O-])ccc2O)c(=O)[nH]1	i	i	5	-8	-10	-1
CSc1ccc(C(=O)C2CCCN(Cc3cc4ccccc4[nH]3)C2)cc1 (centres undefined)	i	25*	-4	0	-4	3
c1ccc(CNCCc2ccc3c(c2)OCO3)nc1	i	i	-11	4	5	-18
CCCOC(=O)c1ccc(-[n+]2c(-c3ccccc3)cc(-c3ccccc3)cc2-c2ccccc2)cc1	-5.7*	100*	.	11	-6	0
Cc1cccnc1-n1c(C)nc2ccccc2c1=O	i	i	-10	2	-11	4
ClC1=C(Cl)C2(Cl)C3C(Cl)C=CC3C1(Cl)C2(Cl)Cl (centres undefined)	-16*	.	.	-3	-14	-6
ClCCOCOCCCl	i	.	.	3	-8	2
COC(=O)C1CN(C#N)N(c2ccc(Cl)cc2)C12c1ccccc1-c1ccccc12 (centres undefined)	i	i	4	-3	58*	10
COC(=O)C1C2c3ccccc3C(c3ccccc32)C1C(=O)OC (centres undefined)	-8.8*	i	-13	-2	-7	-8
C[C@H](NC(=O)N1C[C@H]2C[C@@H](C1)c1cccc(=O)n1C2)C(=O)Nc1ccc(F)c(F)c1	i	i	.	2	6	2
CCOC(=O)C1(CCOc2ccccc2)CCN(C(C)CSC)CC1 (centres undefined)	i	i	.	-3	1	0
SMILES	ANO1 activ	TMEM16A inh	TLR4 MyD88 comp	HTR2A ag	NOD2 RIPK2 PPI	TLR9-MyD88 block
CC1(C)CSC(=NCc2ccccc2)N1	-6.4*	i	8	-5	-3	14
Cc1ccc(S(=O)(=O)N2Cc3cc(-c4cccc(F)c4)ccc3-n3nncc3C2)cc1	.	.	.	0	2	.
COc1c(C)cc(C(=O)C2CCCN(Cc3cnc(C)s3)C2)cc1C (centres undefined)	i	i	-9	0	1	-5
CC(=O)OC(C)(C)/C=C/C(=O)[C@](C)(O)C1[C@H](O)C[C@@]2(C)C3CC=C4C(C[C@H](O)C(=O)C4(C)C)[C@]3(C)C(=O)C[C@]12C (some centres undefined)	i	.	.	16*	16	9
COc1ccccc1Cn1c(SCC#N)nc2cc(C(=O)N3CCC4(CC3)OCCO4)ccc2c1=O	i	i	-3	-5	-4	2
Cc1ccc(-c2cc(-c3ccc(C)cc3)[n+](-c3ccc(C(=O)O)cc3)c(-c3ccc(C)cc3)c2)cc1	i	i	.	5	2	-7
Clc1ccc(C(c2ccc(Cl)cc2)n2cc[n+](CC(OCc3ccc(Cl)cc3Cl)c3ccc(Cl)cc3Cl)c2)cc1 (centres undefined)	i	i	.	12	21	28*
Cc1[nH]c2ccc(O)cc2c1CCN	i	i	.	4	-4	-2
CC1Oc2cc3c(-c4c(O)cc(O)c5c(O)c6c(cc45)OC(C)C(C)C6=O)c(O)cc(O)c3c(O)c2C(=O)C1C (centres undefined)	-9.1*	i	.	-4	-4	14
COC1/C=C/C=C(\C)Cc2cc(O)c(Cl)c(c2)N(C)C(=O)CC(OC(=O)C(C)C)C2(C)OC2C(C)C2CC1(O)NC(=O)O2 (centres undefined)	-5*	.	.	-2	18	-1
CCC(=NCc1ccc(F)cc1)c1c(O)n(C)c(=O)n(C)c1=O	i	100*	1	-4	2	0
COc1ccc(CCNC(C)CCc2ccc(OC)cc2)cc1 (centres undefined)	i	i	-10	-4	1	-10
N#Cc1c(/N=C/c2c(O)n(Cc3ccco3)c(=O)[nH]c2=O)sc2c1CCCC2	.	i	-12	19*	-6	1
Brc1ccc(-[n+]2c(-c3ccccc3)cc(-c3ccccc3)cc2-c2ccccc2)cc1	i	100*	.	3	1	1
COc1ccc(CNC(C)Cc2cccs2)cc1 (centres undefined)	-27*	i	2	-1	-7	1
C[n+]1c2ccccc2nc2ccc(NCCO)cc21	i	i	.	2	1	-11
c1ccc(-c2nc(N3CCOCC3)s[n+]2-c2ccccc2)cc1	i	i	0	1	-4	2
Nc1ccccc1-[n+]1c(-c2ccccc2)cc(-c2ccccc2)cc1-c1ccccc1	-9*	i	.	3	-9	-4
